Assay results as given in PubChem BioAssay AID489042 (NMMLSC, 2010).
A number with no mark means an inactive call. Activity calls are given as the source filed them. No stated cut-off is given here; in the data, active means inhibition score above about 11; inactive means the rest.

Assay: yeast proliferation inhibition, dose response, BY4741, OD595, 24 h (AID 489042)
Settings: S. cerevisiae BY4741 growth, active compounds read high

Compared with `CCc1nc(NC(C)(C)C)c2cnn(-c3ccccc3)c2n1`, `CC(C)(C)Nc1ncnc2c1cnn2-c1ccccc1` is higher in inhibition score: 0 for the first, 10 for the second.

`O=C(CN1CCN(c2ccccn2)CC1)Nc1ccccc1F` and `O=C(OCc1c(F)cccc1Cl)c1cnc2ccccc2n1` are the same in inhibition score: 0 for the first, 0 for the second.

`c1ccc2[nH]c3cc4ncnc4cc3nc2c1` and `FC(F)(F)c1nc2cc3nc4ccccc4[nH]c3cc2n1` are the same in inhibition score: 0 for the first, 0 for the second.

`N#CCc1nn(-c2ccccc2)c2ncnc(N)c12` and `CN(C)CCNc1ncnc2c1cnn2-c1ccc(Cl)cc1` are the same in inhibition score: 0 for the first, 0 for the second.

`CC(C)CSc1nnc2c3ccccc3n(C)c2n1` and `CC(C)OC(=O)CSc1nnc(-c2ccc(Cl)cc2Cl)o1` are the same in inhibition score: 0 for the first, 0 for the second.

`COC(=O)c1cccc2nc3c(C(C)O)cccc3nc12` (centres undefined) and `CCN(CC)C(=O)c1cccc2nc3ccccc3nc12` are the same in inhibition score: 0 for the first, 0 for the second.

First: O=C(c1cccc2nc3ccccc3nc12)N1CCOCC1
Second: Cc1cccc2nc3ccccc3nc12
The inhibition score of the first is lower: 0 for the first, 10 for the second.

`COc1cccc2nc3cc(C)c(C)cc3nc12` and `COc1ccc2nc3cccc(OC)c3nc2c1` are the same in inhibition score: 10 for the first, 10 for the second.

Going from `[O-][n+]1c2ccccc2[n+]([O-])c2cc(O)ccc21` to `CCN(CC)C(=O)c1ccc2nc3ccccc3nc2c1`, the inhibition score falls from 10 to 0.

`Cc1cc2nc3ccc(N(C)C)cc3nc2cc1N` and `COc1ccc2nc3ccccc3nc2c1NC(=O)c1ccccc1Cl` are the same in inhibition score: 0 for the first, 0 for the second.

`NC(=O)CSc1nnc(-c2ccc([N+](=O)[O-])cc2)o1` and `CCN(CC)C(=O)CSc1nnc(-c2cccc(OC)c2)o1` are the same in inhibition score: 0 for the first, 0 for the second.

For `CCC(=Nc1ccccc1O)C1=C(O)CC(c2ccccc2)CC1=O` (centres undefined), the inhibition score was 10.

With `CC(C)(C)n1nc(-c2ccc(Cl)cc2)c2c(N)ncnc21` the inhibition score was 21 (active).
With `COc1ccc2c(c1)c1nnc(SC)nc1n2C` the inhibition score was 21 (active).
With `C[C@@]12C(=O)OC(=O)[C@]1(C)C1CCC2O1` the inhibition score was 21 (active).
For `Cc1ccc(-c2nn(C(C)(C)C)c3ncnc(N)c23)cc1`, the inhibition score was 21 (active).
For `c1ccc2nc3ccccc3nc2c1`, the inhibition score was 21 (active).
For `O=C(/C=C/c1ccccc1)NC(=S)NNC(=O)Cc1cccs1`, the inhibition score was 21 (active).
